From ChEMBL document CHEMBL3988442, “University of Dundee, Small-Polar-MMV Screening Library” (2021)
Hit rate of the full screen: of about 48,000 compounds, about 13,000 (27%) showed an effect of 50% or more. This is one part of the list.

These molecules were tested on Wolbachia pipientis (assay: Anti-Wolbachia Cell-Based Screen). Conditions: 5 µM.
Assay type: functional
Set-up: scale not given: in the data most compounds retested in dose-response had high values

SMILES	Percent Effect [%]
Cc1nc(N(C)C)ncc1C(=O)NCCc1csc(-c2ccncc2)n1	10.36
CC(C(=O)NCc1ccc(N2CCCC2)nc1)n1cncn1 (stereo not given)	95.49
CNC(=O)c1cc(OC)c(OC)cc1N(C)S(C)(=O)=O	-22.7
O=C(Cn1cc(C(=O)O)ccc1=O)NCc1ccc(F)cc1Cl	11.66
O=C(NCC1CCN(C(=O)c2ccoc2)CC1)c1ccccc1Br	-10.47
Cc1[nH]ccc1C(=O)NCC1CC(=O)N(CCc2ccccc2)C1 (stereo not given)	5.345
COCCCC1(CO)CCCN(Cc2nccs2)C1 (stereo not given)	3.777
Cn1cc(CN2CC[C@@H]3[C@@H](CCC(=O)N3CCc3c[nH]cn3)C2)cn1	6.547
Cc1ccc(C(=O)NC2CCCN(CC(N)=O)C2)c(=O)[nH]1 (stereo not given)	108.8
CCC(CNC(=O)Nc1cnn(CC)c1)N1CCCC1 (stereo not given)	-8.538
CCCC(C)CN1CCC(n2cc(CCCO)nn2)CC1 (stereo not given)	-3.716
Cc1nc(NCc2ccc(C)o2)cc(C(=O)N2CCOCC2)n1	-3.993
O=C1COc2ccc(S(=O)(=O)N3CCOCC3)c3c2N1CCC3	16.87
CS(=O)(=O)c1ccc(C(=O)N2CCCC(n3ccnc3)C2)cc1 (stereo not given)	96.86
O=C(NCc1nnc2n1CCCCC2)N1CCc2sccc2C1	8.039
Cn1cnc2c1CCN(Cc1csc(C3CCCCC3)n1)C2	104.6
CC(NC(=O)N1CCCN(Cc2cccs2)CC1)c1cccnc1 (stereo not given)	-8.61
Cn1ccnc1CN1CCN(Cc2ccccc2)[C@@H]2CS(=O)(=O)C[C@@H]21	89.31

SMILES	Percent Effect [%]
CCN1CCN(C[C@@H]2CN(c3ncccc3Cl)C[C@@H]2CO)CC1	-1.669
O=C(COCC(F)(F)C(F)F)N1CCC2(CCCN(CCO)C2=O)C1 (stereo not given)	-15.14
CCN(CC(C)C#N)C(=O)CNc1ccc(C(N)=O)c(C)c1 (stereo not given)	94.3
O=C(CCS(=O)(=O)C1CCCC1)N1CCCC(n2ccnc2)C1 (stereo not given)	7.067
Cn1c2c(c(=O)n1C)CN(C(=O)c1ccco1)CCC2	0.5105
CC(C)C1CN(C(=O)c2cc(C3CC3)n[nH]2)CCC(=O)N1CC1CC1 (stereo not given)	29.09
COc1ccc(NC(=O)CN2CCS(=O)(=O)CC2)cn1	-4.778
CCCS(=O)(=O)N1CCC(NC(=O)c2ccc(Cl)s2)CC1	8.314
Cc1nn(C)c(Oc2ccc(Cl)cc2)c1CN1CCOC(CN)C1 (stereo not given)	-15.91
CC(=O)NCC(=O)N1CCC2(CC1)NC(=O)CC2c1cnn(C)c1 (stereo not given)	117.4
CNC(=O)Nc1cnc2cc(Cl)ccc2c1O	96.42
CCc1cnc(NCCS(=O)(=O)CC(C)C)nc1	-2.356
Nc1nc2c(c(NCc3nccs3)n1)CCN(CC1CCCC1)CC2	99.65
COc1ncc(C)cc1NC(=O)COc1ccccc1F	-12.82
Cc1nn(C(C)(C)C)c(C)c1C(=O)NCC1(C(N)=O)CCOCC1	-1.881
O=C(CN1CCCC1Cn1cccn1)NC1CCOCC1 (stereo not given)	-8.305
COCCNC(=O)c1ccc(NCc2c(C)noc2C)cc1Cl	99.6
